# According to the supplement of paper PMC10477191:
# ± gives the standard deviation of the averaged measurements.
# System: Drosophila virilis antennal basiconic sensillum AB5
# Experiment: odor-evoked OSN spike response (post minus pre-stimulus); higher = stronger neuronal excitation
# Settings: odor dilution: 10^-4
# Procedure: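 Single sensillum recordings from antennal basiconic sensilla of D. virilis. A 500 ms pulse of odorant (10^-4 in mineral oil or DMSO) was delivered; the response is the change in spike frequency between the 1 s pre- and post-stimulus windows (spikes/s).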
row,SMILES,odor-evoked OSN spike response
1,"COc1cccc(OC)c1O [Phenol, 2,6-dimethoxy- (powder)]",54 ± 20 spikes/s
2,CCCCCOC(C)=O [pentyl acetate],65.7 ± 11 spikes/s
3,COC(=O)c1ccccc1 [methyl benzoate],49.2 ± 8.7 spikes/s
4,CC(=O)c1ccccc1 [Acetophenone],65.7 ± 8.1 spikes/s
5,CC(=O)OC/C=C(\C)CCC=C(C)C [geranyl acetate],81 ± 11 spikes/s
